Screening results deposited in PubChem by National Center for Advancing Translational Sciences (NCATS).
Shown are actives, neighbours in structure and some others; about 19% of the full set was active somewhere.
Shiga toxin inh = Shiga toxin inhibition; Vero cells, Shiga toxin protein synthesis inhibition reporter; AID 2315; hit rate 9.2% among 290,000; inhibition, % at 38.7 µM; in the data active = inhibition mostly above about 28%, no sharp cut-off; inactive = mostly below about 43%; also: 0% is about no effect
MARV entry inh = blocks Marburg virus binding to or entry into cells; Marburg virus pseudotyped entry inhibition, cell reporter; Potency, µM (doses to about 37.8 µM), for the others: top-dose activity change, negative = inhibition, actives largely listed as inhibitors; hit rate 1.8% among 300,000; AID 540276; calls by dose curve; tested in HEK293 cells; also: potency is read from the fitted curve at half-maximal effect; % is scaled to controls: 0 for no effect and ±100 for the full control effect
Cycloheximide cs = counter-screen for Shiga toxin inhibitors: cycloheximide protein synthesis inhibition. cell reporter, cycloheximide protein synthesis inhibition counterscreen. max response, %. hit rate 12% among 300,000. AID 2314; in the data active = max response mostly above about 13%, no sharp cut-off; inactive = mostly below about 14%; also: read at 38.3 µM for the half of the compounds with a filed dose; 0% is about no effect
Pf growth 96h = inhibits malaria parasite growth, 96 h. P. falciparum luciferase reporter growth, 96 h. Potency, µM (highest dose often 28.7 µM), for the others: at the top dose activity change, negative = inhibition, usual class: inhibitors. hit rate 6.9% among 320,000. AID 504834; also: potency is read from the fitted curve at half-maximal effect; % is scaled to controls: 0 for no effect and ±100 for the full control effect
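Two parasite generations (96 h, 37 C, 5% CO2) of compound exposure in infected erythrocytes (0.05% parasitemia, 2% hematocrit). Luciferase-reporter P. falciparum; decreased luminescence indicates inhibited growth, aimed at apicoplast-acting delayed death.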
Pf growth 48h = inhibits P. falciparum growth in the first generation, 48 h; hit rate 5.9% among 310,000; Potency, µM (titrated, usually from 28.7 µM), inactives show at the highest dose activity change, negative = inhibition, usual class: inhibitors; P. falciparum luciferase growth in erythrocytes, 48 h; also: potency is read from the fitted curve at half-maximal effect; % is scaled to controls: 0 for no effect and ±100 for the full control effect
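Parasite viability was followed by luminescence of a genomically integrated firefly luciferase. Cultures held 0.1% parasitemia at 2% hematocrit (final), incubated under 5% CO2 at 37 C.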
Lassa entry inh = Lassa virus entry inhibition. Lassa virus pseudotype entry inhibition, cell reporter. Potency, µM (top dose mostly 37.9 µM), without a hit: at the highest dose activity change, negative = inhibition, actives largely listed as inhibitors. hit rate 1.2% among 300,000; calls by dose curve; tested in HEK293 cells; also: potency is read from the fitted curve at half-maximal effect; % is scaled to controls: 0 for no effect and ±100 for the full control effect; nearly all actives have a fitted effect of over 50% in size
Starred values were filed as active, the others as inactive; ? = inconclusive; nt = no result given; [ ] = remark or other dose. Unless noted, calls follow the shape of the dose curve; as a rule, active = well fitted inhibition curve with a large enough effect; inconclusive = small, poorly fitted or top-dose-only effect, or another doubt; inactive = no such curve, though single readings can be large or run the other way.

SMILES	Shiga toxin inh	MARV entry inh	Cycloheximide cs	Pf growth 96h	Pf growth 48h	Lassa entry inh
CCOC(=O)C1=C(CSc2nc(-c3ccccc3)ccc2C#N)OC(N)=C(C#N)C1c1ccc(OC)cc1 (centres undefined)	62.8	?	62.8*	?	?	-25.8%
c1ccc(-c2ncc(CN3CCN(c4ccccn4)CC3)[nH]2)cc1	12.5	nt	10.7	12.1%	-11.8%	nt
COc1ccccc1NC(=S)N=Nc1c(O)[nH]c2ccc(Br)cc12	42.4	nt	20.7	1.04µM*	0.928µM*	nt
N#Cc1ccc(Cn2ccnc2C(=O)Nc2ccccc2)cc1	35.1	10.3%[46.1 µM]	19.9	6.1%	11.4%	-7.7%[46.1 µM]
COc1ccc(CNC(=O)c2ccc3c(c2)N(Cc2c(F)cccc2Cl)C(=O)CS3)cc1	nt	11.2µM*	nt	nt	nt	?
CCc1c(C)nc(SCC(=O)N2CCCCC2)[nH]c1=O	-8.4	nt	1.6	0.0%	51.4%	nt
Cc1nnc(SCc2cccc([N+](=O)[O-])c2)s1	50.3	8.2%[46.1 µM]	18.2*	?	30.5%	15.5%[46.1 µM]
Cc1nc(N2CCN(c3ccccn3)CC2)c2c(C)c(C(=O)Nc3ccccc3F)sc2n1	-3.7	?	5.5	?	6.57µM*	?
CC(C)CC(=O)NC(=S)Nc1ccc(N2CCCC2)c(Cl)c1	56.5*	?	17.7	?	3.29µM*	-16.8%
O=C(Nc1nc2ccccc2[nH]1)c1ccccc1	37.0	?	17.0*	nt	46.2%	?
CC1CC(C)CN(C(=O)COC(=O)c2cc([N+](=O)[O-])ccc2N2CCOCC2)C1 (centres undefined)	nt	?	nt	?	?	-13.7%[46.1 µM]
CC(C)NC(=O)CCS(=O)(=O)c1cccc2nonc12	36.7	23.2%	-0.7	nt	nt	?
COC(=O)C1CC(=O)N(c2ccc(OCc3ccccc3Cl)cc2)C1 (centres undefined)	nt	-12.1%	1.4	1.8%	-11.0%	-7.5%
CCOCCCn1c(=N)c(C(=O)NC(C)c2ccccc2)cc2c(=O)n3cc(C)ccc3nc21 (centres undefined)	nt	-15.0%[46.1 µM]	nt	nt	nt	-2.4%[46.1 µM]
CC(C)(C)C(=O)Nc1nnc(SCC(=O)NC2CCCCC2)s1	15.5	7.4%	13.0	11.3%	-0.6%	7.3%
Cn1nc(-c2ccc(Cl)cc2)cc1NC(=O)Nc1ccccc1	65.8*	0.3%[46.1 µM]	31.4*	105.0%	54.8%	5.5%
COc1ccc(Nc2nc(N3CCN(S(=O)(=O)N(C)C)CC3)nc3ccccc23)cc1	-7.8	nt	-1.4	8.28µM*	10.4µM*	nt
C=C[C@H](CC(C)C)N(Cc1ccccc1)S(=O)(=O)N(Cc1ccc(OC)cc1)[C@H](C=C)CC(C)C	nt	nt	nt	?	5.22µM*	nt
N#CC1=C(N)NC(SCC(=O)c2ccccc2)=C(C#N)C12CCCC2	67.1*	-19.9%	40.4*	?	-63.1%	-1.0%
CCOc1cccc2cc(C(=O)NCc3ccc(C)cc3)c(=N)oc12	-11.2	-29.0%[46.1 µM]	8.6	-18.1%	-1.0%	?
Cc1ccc(F)c(C2C3C=CCC(C)C3C(=O)N2Cc2ccccc2)c1 (centres undefined)	8.2	nt	-4.5	nt	nt	nt
O=C1NCCN(Cc2ccoc2)C1CC(=O)N(Cc1ccccc1)CC1CCC1 (centres undefined)	34.1	0.6%[46.1 µM]	13.1*	?	16.3%	-7.9%
Cc1ccc(NC(=S)Nc2ccc(OC(F)F)c(Cl)c2)cc1Cl	35.8	?	11.6	?	?	-28.8%
O=C(COc1ccc(Cl)cc1Cl)N1CCCC1	-3.3	-4.3%	1.0	-14.0%	nt	11.7%
Nc1nnc(SCc2cn3cc(Cl)ccc3n2)s1	83.9*	?	28.3*	110.9%	125.2%	-18.8%[46.1 µM]
SMILES	Shiga toxin inh	MARV entry inh	Cycloheximide cs	Pf growth 96h	Pf growth 48h	Lassa entry inh
CC(=O)Nc1cccc2c1Cc1ccccc1-2	63.5	nt	41.3*	31.7%	59.5%	nt
CC(=O)Nc1ccc(OCc2ccc3c(c2)OCO3)cc1	166.6*	?	46.4*	0.0%	64.6%	-21.1%[46.1 µM]
Cc1cc(Cl)ccc1Oc1ncnc2oc(-c3ccccc3)cc12	13.4	2.5%[46.1 µM]	1.7	11.4%	-18.4%	7.7%
O=C(NNC1=Nc2ccccc2SC1)c1ccc(F)cc1	25.8	?	18.3	?	10.4µM*	-18.0%
COc1cc(C(=O)OCC(=O)N2CCCCC2C)ccc1OCc1c(C)noc1C (centres undefined)	41.6	nt	8.9	?	9.28µM*	nt
CC(C)CN(C(=O)CCCOc1ccc(Cl)cc1Cl)c1c(N)n(Cc2ccccc2)c(=O)[nH]c1=O	nt	?	nt	?	11.7µM*	?
O=C1CSC(c2ccc(F)cc2)N1c1nc2ccccc2s1 (centres undefined)	5.6	3.6%	-1.2	10.4µM*	-5.3%	?
N#C/C(C(=O)N1CCCCC1)=C1\Nc2ccccc2S1	58.0*	?	36.7*	-1.1%	73.9%	7.1%
Cc1cccc(NC(=O)NCc2ccccn2)c1	51.3*	11.4%	26.7*	52.2%	?	16.1%
O=C(Nc1cccc(Cl)c1)Nc1ccon1	15.9	?	17.4	-29.8%	69.8%	11.3%[46.1 µM]
O=C(CN1C(=O)NC2(CCCC2)C1=O)NCCN1C(=O)S/C(=C\c2ccccc2F)C1=O	nt	26.4%	nt	4.65µM*	?	0.2%
O=C(CNCCC1=CCCCC1)Nc1ccc(N2CCCCCC2)cc1	21.0	?	15.9*	-20.3%	?	?
CC(=O)Nc1ccccc1OCc1nnc(-c2ccccc2Cl)o1	13.8	-17.2%	6.9	63.8%	41.4%	22.9%
CCOC(=O)N1CCN(C(=O)c2cc(C)no2)CC1	-13.3	nt	-9.0	11.1%	nt	nt
CCOc1ccccc1C(=O)Nc1ccc2nc(N(CC)CC)cc(C)c2c1	nt	?	nt	nt	nt	10.5%[46.1 µM]
O=C(CN1CCC(n2cnc3cc(F)ccc32)CC1)Nc1ccccc1Br	-9.6	nt	-4.3	8.0%	?	nt
O=C1Cc2cc(S(=O)(=O)Nc3cccc(C(F)(F)F)c3)cc3c2N1CCC3	nt	nt	nt	nt	nt	12.8%[46.1 µM]
COc1ccc(C(c2nnnn2Cc2cccs2)N2CCN(c3ccccc3F)CC2)cc1OC (centres undefined)	58.1	?	9.6	nt	2.33µM*	?
COc1ccc(NC2CCCN(C(=O)c3cccs3)C2)cc1 (centres undefined)	19.1	nt	24.4	?	-13.4%	nt
CCNc1nc(NCC)n2c(SCC(=O)N3CC4(C)CC3CC(C)(C)C4)nnc2n1 (centres undefined)	-14.2	14.9%	-8.2	?	?	5.9%
O=C(O)c1ccccc1C(=O)N1N=C(c2ccccc2)CC1c1ccccc1O (centres undefined)	67.3*	nt	52.5*	?	-16.9%	nt
CC(=O)N1CCC(N(CCCOC(C)C)C(=O)Nc2ccc(C)c(C)c2)CC1	-13.0	21.8%	-2.0	?	-16.8%	-9.4%[46.1 µM]
O=C(COC(=O)c1ccccc1NCCO)NCCC1=CCCCC1	nt	9.4%	nt	0.8%	?	8.1%
